Consider 40 sequences from the supplement of paper PMC6555819.

One assay deals with PPARg homodimer (NR concentration 180 nM). The assay can be described thus: PBM binding z-score (relative to random genomic background probes); higher = stronger binding; sequences stand for … in GC…GCGATTGACAGCGTAGAATGAAGG
Put shortly: (§1)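 Binding z-scores were set against random background probes. The data came from custom Agilent 4×180K protein-binding microarrays carrying double-stranded probes with 34-nt variable regions, incubated 1 h with ligand-free nuclear receptor dimers. Partner-specific antibodies detected binding, and scanned fluorescence was regression-normalized.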
Sequence AGAACGAGGGCACGCTGAGTTCATAGCAGAGTAG returned a PBM binding z-score of 1.16.

GATACAGGGTCAGCTAGAGGACAGAGTATGGAAA displayed a PBM binding z-score of 2.5.

In turn, AGTCAAAGTTCATCTAGGTAACGTAGGATATGCT displayed a PBM binding z-score of 2.37.

Turning to GGAACGAGGACAAGTTGATAGCAGAGTTTGATGG, the PBM binding z-score is -0.282.

The sequence GCTGCTAGGTCTGGTTGGTCAGCTAACGGGTACG yielded a PBM binding z-score of -0.461.

The sequence AGAATGAGGTAATACGTAGATCAGGGAAGAAAGT returned a PBM binding z-score of -0.201.

AGAACGAGGGCACGCTGAGTTGATGGCAGAGTAG showed a PBM binding z-score of 0.179.

The sequence TCACGGAGGACACGAAAGGTCAGAGCTCGACATC returned a PBM binding z-score of 2.1.

In turn, TCTTGTAGATAAGCAGGTTAAGAAAGCTGGCCAA yielded a PBM binding z-score of 0.0505.

As for CCTAGTTGGTCAGGAGGTTACACACCGGATATGA, the PBM binding z-score was 1.84.

In turn, TCTGCTAGGTCAGTTGGTCAGCCAACGAGCTGCC displayed a PBM binding z-score of 0.252.

On to CATCCAAGGTCAGAGAGGTCAGTGAATGCCGAGT, for which the PBM binding z-score was 4.41.

Consider TCAAGCAGGCCAGAGGGTCACTCAAGAGGTACGG, for which the PBM binding z-score is 0.379.

As for AATACAGGGTCACTAGGCGAGAGTAGGTACGAAT, the PBM binding z-score amounted to 2.09.

In turn, CCTACTTGGTCAGGAGGTCACACACCGGATATGA showed a PBM binding z-score of 3.23.

Take GGAACGAGGGCAAAGATGATAGCATCTGTCGACG: the PBM binding z-score stood at 0.289.

For the sequence CCTACAGGGCCACGAAAGGTCATTGATTCAGTGA, the PBM binding z-score came out at 2.63.

As for TTACCAAGGTGTAGGTCGTTGATCCCTCTGTAGA, the PBM binding z-score turned out to be 0.0452.

In turn, CGAACTACGTCAGAACAGGACAGTGAAGGATGAT had a PBM binding z-score of 0.0908.

On to CCTACTGGGCCACGGAAGGTCATTGATTCAGTGA, for which the PBM binding z-score was 1.7.

Consider CCTAGTTGGTCAAGAGGTCACACACCGGATATGA, for which the PBM binding z-score is 3.36.

Sequence TCTTGTAGATTAACAGGAGGTTAAGAAAGATCGA came in with a PBM binding z-score of -0.439.

Sequence CGTCCAAGGTCAAAGGTCGGTGAAGAGATGACGG gave a PBM binding z-score of 2.61.

GCTGCTAGGTCAGATTGGTCAGCTAACGGGTACG: the PBM binding z-score is 0.271.

TCTAGTAGATCAACAGGAGGTTAAGAAAGATCGA: the PBM binding z-score was determined as 0.637.

The sequence ACTATTAGTTGACTTAGGCCAACCGATACGACGC showed a PBM binding z-score of 1.1.

For the sequence TATACAGGGTCATAGGCCAGAGTACGAATGTCGA, the PBM binding z-score came out at 2.09.

GCTCGGATGACAAGGTCAGAGCTTTGTCCGTAGA: the PBM binding z-score amounted to 0.624.

In the case of CGTCCAAGGTCAATGCTAGGTCGGTGAAAGCATT, the PBM binding z-score stood at 1.98.

With TCTATTAGTTGACTAGGGCAACCGAAACAGCGGA, the PBM binding z-score is 1.

TTGCCAAGGTGAAGGTCGTTGATCCCTCTGTAGA had a PBM binding z-score of 0.119.

TCTCGGAGGACACGATGGTCAGAGCTTTCCAGAG gave a PBM binding z-score of -1.04.

Take TCTATTAGTTGATTAGGGCAACTGAAACAGCGGA: the PBM binding z-score was -0.0911.

In turn, TCTTGTAGATGAAAGGTTAAGAAAGCCGAAGCCT had a PBM binding z-score of 0.811.

On to TCAGACATGTGAAGGTAACTCAGGTACGCAGTCG, for which the PBM binding z-score was -0.0995.

The sequence ATATGTAGGTTAATGGTCATTCAGGTTGGTTCGC yielded a PBM binding z-score of 2.47.

In the case of ACTATTAGTTGAGACAAGGGCAACCGATAGGTTG, the PBM binding z-score was determined as 1.21.

With GCTGCTAGGTCCACTGATGGTCAGCTAAAGCTCG, the PBM binding z-score is -1.01.

In turn, TTACCAAGGTGAAGGTCCTTGATCCCTCTGTAGA came in with a PBM binding z-score of -0.00432.

As for CAAACTAGGTCACGAAAGGTCAATGTCGAATGAC, the PBM binding z-score came out at 4.79.

A further assay concerns PXR:RXRa (NR concentration 270 nM, RXRa partner concentration 90 nM). The description is as above. Put shortly: as §1
On to AGAACGAGGGCACGCTGAGTTCATAGCAGAGTAG, for which the PBM binding z-score is 5.94.

On to GATACAGGGTCAGCTAGAGGACAGAGTATGGAAA, for which the PBM binding z-score came out at 3.17.

On to AGTCAAAGTTCATCTAGGTAACGTAGGATATGCT, for which the PBM binding z-score was 5.12.

In turn, GGAACGAGGACAAGTTGATAGCAGAGTTTGATGG displayed a PBM binding z-score of 0.0933.

The sequence GCTGCTAGGTCTGGTTGGTCAGCTAACGGGTACG gave a PBM binding z-score of -0.762.

In the case of AGAATGAGGTAATACGTAGATCAGGGAAGAAAGT, the PBM binding z-score was 0.144.

In turn, AGAACGAGGGCACGCTGAGTTGATGGCAGAGTAG showed a PBM binding z-score of 1.13.

Turning to TCACGGAGGACACGAAAGGTCAGAGCTCGACATC, the PBM binding z-score stood at 4.03.

Take TCTTGTAGATAAGCAGGTTAAGAAAGCTGGCCAA: the PBM binding z-score came to 0.206.

CCTAGTTGGTCAGGAGGTTACACACCGGATATGA returned a PBM binding z-score of 0.862.

For the sequence TCTGCTAGGTCAGTTGGTCAGCCAACGAGCTGCC, the PBM binding z-score is 0.152.

On to CATCCAAGGTCAGAGAGGTCAGTGAATGCCGAGT, for which the PBM binding z-score amounted to 6.17.

In turn, TCAAGCAGGCCAGAGGGTCACTCAAGAGGTACGG registered a PBM binding z-score of 1.65.

On to AATACAGGGTCACTAGGCGAGAGTAGGTACGAAT, for which the PBM binding z-score amounted to 3.16.

CCTACTTGGTCAGGAGGTCACACACCGGATATGA had a PBM binding z-score of 4.26.

The sequence GGAACGAGGGCAAAGATGATAGCATCTGTCGACG came in with a PBM binding z-score of 0.215.

On to CCTACAGGGCCACGAAAGGTCATTGATTCAGTGA, for which the PBM binding z-score worked out at 5.61.

Sequence TTACCAAGGTGTAGGTCGTTGATCCCTCTGTAGA gave a PBM binding z-score of 0.444.

On to CGAACTACGTCAGAACAGGACAGTGAAGGATGAT, for which the PBM binding z-score was -0.524.

Sequence CCTACTGGGCCACGGAAGGTCATTGATTCAGTGA showed a PBM binding z-score of 3.57.

In the case of CCTAGTTGGTCAAGAGGTCACACACCGGATATGA, the PBM binding z-score is 4.96.

TCTTGTAGATTAACAGGAGGTTAAGAAAGATCGA registered a PBM binding z-score of 0.578.

Consider CGTCCAAGGTCAAAGGTCGGTGAAGAGATGACGG, for which the PBM binding z-score worked out at 5.91.

GCTGCTAGGTCAGATTGGTCAGCTAACGGGTACG came in with a PBM binding z-score of 0.33.

In the case of TCTAGTAGATCAACAGGAGGTTAAGAAAGATCGA, the PBM binding z-score was determined as 0.739.

In turn, ACTATTAGTTGACTTAGGCCAACCGATACGACGC came in with a PBM binding z-score of 0.168.

Take TATACAGGGTCATAGGCCAGAGTACGAATGTCGA: the PBM binding z-score was 4.

With GCTCGGATGACAAGGTCAGAGCTTTGTCCGTAGA, the PBM binding z-score is 1.51.

CGTCCAAGGTCAATGCTAGGTCGGTGAAAGCATT yielded a PBM binding z-score of 3.86.

TCTATTAGTTGACTAGGGCAACCGAAACAGCGGA returned a PBM binding z-score of 0.491.

As to TTGCCAAGGTGAAGGTCGTTGATCCCTCTGTAGA, the PBM binding z-score came to 1.21.

Sequence TCTCGGAGGACACGATGGTCAGAGCTTTCCAGAG had a PBM binding z-score of -0.421.

TCTATTAGTTGATTAGGGCAACTGAAACAGCGGA registered a PBM binding z-score of 0.233.

Regarding TCTTGTAGATGAAAGGTTAAGAAAGCCGAAGCCT, the PBM binding z-score came out at 1.29.

TCAGACATGTGAAGGTAACTCAGGTACGCAGTCG: the PBM binding z-score worked out at 0.383.

Sequence ATATGTAGGTTAATGGTCATTCAGGTTGGTTCGC gave a PBM binding z-score of 1.23.

In turn, ACTATTAGTTGAGACAAGGGCAACCGATAGGTTG gave a PBM binding z-score of 0.594.

As for GCTGCTAGGTCCACTGATGGTCAGCTAAAGCTCG, the PBM binding z-score was -0.525.

For TTACCAAGGTGAAGGTCCTTGATCCCTCTGTAGA, the PBM binding z-score stood at 0.544.

In turn, CAAACTAGGTCACGAAAGGTCAATGTCGAATGAC returned a PBM binding z-score of 6.78.
